Among the data in the supplement of paper PMC6555819 are PBM binding z-score values, retold here.

Test in all cases: PBM binding z-score (relative to random genomic background probes); higher = stronger binding; sequences stand for … in GC…GCGATTGACAGCGTAGAATGAAGG
Test [1] has as its system PPARg:RXRa DBDmut IVT, anti-RXR (DBD mutation: RXRa K156A/R161A, NR concentration 270 nM, RXRa partner concentration 90 nM). The essentials: (§1)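 On custom Agilent 4×180K arrays, double-stranded probes with 34-nt variable regions carried direct-repeat seeds, single-nucleotide variants, half-site ablations or random human genomic background. Ligand-free nuclear receptor dimers were applied for 1 h, and binding was read with antibodies against each partner (one per run). Binding z-scores come from regression-normalized fluorescence, with the random background probes as reference.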

For test [2], the system named is PPARg:RXRa IVT, anti-PPARg (NR concentration 270 nM, RXRa partner concentration 90 nM). The essentials: as §1
In test [3] the test system is PPARg DBDmut:RXRa IVT, anti-PPARg (DBD mutation: PPARg1 K132A/R137A, NR concentration 270 nM, RXRa partner concentration 90 nM). The essentials:
as §1

Test [4] relates to PPARg DBDmut IVT, anti-PPARg (DBD mutation: PPARg1 K132A/R137A, NR concentration 270 nM). The essentials:
as §1

Test [5] deals with PPARg homodimer (NR concentration 180 nM). The gist of the method:
as §1

The test system of test [6] is PXR:RXRa (NR concentration 270 nM, RXRa partner concentration 90 nM). The essentials: as §1
In test [7] the test system is PXR homodimer (NR concentration 270 nM). The essentials:
as §1

In test [8] the test system is RARa:RXR (NR concentration 270 nM, RXRa partner concentration 90 nM). The essentials:
as §1

The subject of test [9] is RARa homodimer (NR concentration 270 nM). The gist of the method:
as §1

Test [10] deals with RARb:RXRa (NR concentration 270 nM, RXRa partner concentration 90 nM). The essentials:
as §1

For test [11], the system named is RARb homodimer (NR concentration 270 nM). The gist of the method: as §1
Test [12] concerns RARg:RXRa (NR concentration 270 nM, RXRa partner concentration 90 nM). The gist of the method: as §1
Test [13] deals with RARg homodimer (NR concentration 270 nM). The gist of the method: as §1
Test [14] concerns RXRa DBDmut IVT, anti-RXR (DBD mutation: RXRa K156A/R161A, NR concentration 90 nM). The gist of the method:
as §1

Test [15] has as its system RXRa homodimer (NR concentration 180 nM). The gist of the method: as §1
The test system of test [16] is THRa:RXRa (NR concentration 90 nM, RXRa partner concentration 90 nM). The gist of the method:
as §1

The subject of test [17] is THRa homodimer (NR concentration 90 nM). The gist of the method: as §1
The test system of test [18] is VDR homodimer (NR concentration 270 nM). The gist of the method: as §1

As for CAGCCTAGGTCAGTGCCAGTATAGGAGGAACGTT, the PBM binding z-score in [1] is 1.7; in test [2], 1.05; in test [3] it was -1.18; in test [4], -1.02; in [5], 0.587; in test [6], -0.0213. Besides, the PBM binding z-score in [7] is -0.197; in test [8], 0.516; in [9], -0.0242; in [10], 3.17; in test [11] it was 2.5; in test [12] it was 2.55. Besides, the PBM binding z-score is 3.53 in [13]; 0.655 in [14]; 0.856 in test [15]; 1.44 in test [16]; 0.501 in [17]; -0.0639 in [18].

For ATCTCTAGGTAACCAAGTTCAGTGGATGCCGAAC, the PBM binding z-score turned out to be 3.66 in test [1]; 2.83 in test [2]; 0.893 in [3]; 0.352 in test [4]; 0.334 in test [5]; 1.94 in test [6]. For the same sequence, the PBM binding z-score in test [7] was 1.5; in test [8], 0.454; in [9], 0.529; in test [10], 1.18; in test [11], 1.38; in [12], 0.761. For the same sequence, the PBM binding z-score in [13] is 0.959; in [14], 0.576; in test [15], 0.536; in test [16] it was 1.46; in [17], 0.709; in test [18] it was 2.45.

Turning to ATCGAAAGGTCGACGAGGCGAGTATACACCGTTT, the PBM binding z-score in [1] came to 0.214; in [2] it was 1.62; in test [3], 0.933; in test [4], 1.13; in test [5], 1.44; in [6], 2.47. Further, the PBM binding z-score was 0.0107 in test [7]; 3.26 in [8]; 0.0419 in test [9]; 3.84 in [10]; 2.61 in test [11]; 4.06 in [12]. The PBM binding z-score was 3.74 in [13]; 1.28 in test [14]; 4.22 in [15]; 2.48 in test [16]; -0.128 in test [17]; 0.605 in [18].

Turning to ACTAGCAGGCAAAGTTTGGGTCACTCAAACAAAG, the PBM binding z-score is -0.359 in test [1]; 0.492 in test [2]; -0.258 in test [3]; -0.0533 in [4]; 0.153 in test [5]; 0.68 in test [6]. For the same sequence, the PBM binding z-score is -0.439 in test [7]; 1.32 in test [8]; -0.701 in test [9]; 1.07 in test [10]; 1.61 in test [11]; 0.87 in [12]. Moreover, the PBM binding z-score in test [13] is 0.559; in [14], -0.386; in test [15], 0.711; in [16] it was 2.14; in test [17] it was 0.949; in [18] it was 0.233.

As to CAGCCTAGGTCACGGCCAGTATAGGAGGAACGTT, the PBM binding z-score was 3.65 in [1]; 4.36 in test [2]; 0.0261 in test [3]; -0.166 in [4]; 1.71 in test [5]; 2.34 in test [6]. Further, the PBM binding z-score in test [7] is -0.132; in test [8] it was 3.45; in [9], 0.239; in test [10] it was 4.6; in test [11] it was 3.53; in test [12] it was 5.27. For the same sequence, the PBM binding z-score in test [13] was 5.72; in test [14], 1.1; in test [15] it was 4.43; in test [16] it was 3.65; in test [17], 1.98; in test [18] it was 0.435.

Regarding ATCTCTAGGTAAAGATAGTTCAATGAATGCAAAT, the PBM binding z-score amounted to 2.11 in [1]; 1.74 in [2]; 1.55 in test [3]; 1.22 in test [4]; 0.945 in [5]; 1.65 in test [6]. The PBM binding z-score in [7] came out at 1.02; in test [8] it was 0.946; in [9], 1.4; in test [10], 1.07; in [11], 1.4; in test [12], 1.08. Moreover, the PBM binding z-score in [13] is 1.05; in [14] it was 0.373; in test [15], 0.737; in test [16], 1.05; in test [17] it was -0.0901; in test [18], 1.15.

Regarding CCGACTGGGGCAAAGGTTATCATACTCAGTACGA, the PBM binding z-score is 4.35 in test [1]; 5.85 in [2]; -0.186 in [3]; 0.138 in test [4]; 2.13 in [5]; 2.11 in test [6]. Besides, the PBM binding z-score in test [7] was -0.0954; in test [8], 3.14; in [9], -0.00422; in test [10], 2.08; in test [11], 1.89; in test [12], 3. Moreover, the PBM binding z-score in [13] is 1.45; in test [14] it was 0.137; in [15] it was 3.11; in test [16], 1.66; in test [17], -0.0355; in [18], 0.133.

For the sequence TCTAGCAGGCCAGTGGGTCACTCAAGAGGTACGG, the PBM binding z-score is 2.62 in [1]; 3.66 in test [2]; -0.249 in [3]; -0.535 in [4]; -0.0883 in [5]; 0.324 in test [6]. The PBM binding z-score is -0.497 in test [7]; 1.16 in [8]; -0.945 in test [9]; 1.48 in test [10]; 1.64 in [11]; 1.37 in test [12]. Also, the PBM binding z-score was 1.24 in test [13]; -0.186 in [14]; 1.18 in test [15]; 0.549 in [16]; -0.701 in [17]; -0.424 in [18].
